Drawing on PubChem BioAssay (NCATS), this text covers activity change, negative = inhibition, max response and outcome for 21 compounds.

Test [1] is described as follows: qHTS Assay for Lipid Storage Modulators (AID 1519; calls by dose curve; on activity change, negative = inhibition: on the % scale 0 is the no-effect control and ±100 the full control effect). The note with it: Drosophila S3 cells, BODIPY lipid droplet/cell ratio, laser cytometry, cells loaded with oleic acid. A digest of the protocol:
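Cells seeded at 5,000 per well were treated with compounds over a concentration series and loaded with oleic acid (400 uM, as added). Lipid droplet fluorescence (488 nm excitation, 500-530 nm channel) was read by laser-scanning cytometry and normalized to 20 uM Triacsin C.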

Test [2] is described as follows: Cell Viability - LYMP2-010 (AID 981).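 Further: cells exposed to compound for 24 hours at 37 °C; on the % scale 0 is the no-effect control and ±100 the full control effect; nearly all actives have a fitted effect of over 55% in size.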 The settings on record: LYMP2-010 lymphoblastoid cell viability, qHTS; series mostly up to 92.2 µM. In outline: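 Acute toxicity is scored as a concentration-dependent loss of cellular ATP in human lymphoblastoid cells after 24 hr compound exposure in complete medium. Tetraoctylammonium bromide is the positive control.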
Test [3] can be described thus: Cell Viability - LYMP2-012 (AID 982).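 Further: cellular ATP by luciferase luminescence where a drop means cytotoxicity; cells exposed to compound for one day before reading; 0% = DMSO only and full loss = 92 µM tetraoctylammonium bromide; nearly all actives have a fitted effect of over 55% in size.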 The note with it: LYMP2-012 lymphoblastoid cell viability qHTS; series mostly up to 92.2 µM.
Test [4] can be described thus: Cell Viability - LYMP2-014 (AID 983).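 Further: cells exposed to compound for 24 h at 37 °C; plate controls were DMSO only for no effect and 92 µM tetraoctylammonium bromide for full effect; nearly all actives have a fitted effect of over 50% in size.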 The settings on record: LYMP2-014 lymphoblastoid cells, viability qHTS; series mostly up to 92.2 µM. A digest of the protocol: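 Decrease in intracellular ATP after 24 hr treatment at 37 C, measured by luciferase luminescence, indicated cytotoxicity. Concentration-response data were fitted with the standard Hill equation to give AC50.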

The nature of test [5]: Cell Viability - LYMP2-016 (AID 984).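 Further: cells exposed to compound for 24 hours at 37 °C; on the % scale 0 is the no-effect control and ±100 the full control effect; nearly all actives have a fitted effect of over 55% in size.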 The note with it: LYMP2-016 lymphoblastoid cell viability, qHTS; series mostly up to 92.2 µM. A digest of the protocol: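 Human lymphoblastoid cells (LYMP2-016), 2500/well in complete medium, preincubated 5 hr at 37 C, then compound-treated 24 hr at 37 C. Intracellular ATP read by CellTiter-Glo luminescence after 30 min at room temperature; AC50 from Hill-equation concentration-response fits.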

Test [6] can be described thus: Cell Viability - LYMP2-018 (AID 985).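 Further: compound exposure lasted 24 hr at 37 °C; plate controls were DMSO only for no effect and tetraoctylammonium bromide at 92 µM for full effect; nearly all actives have a fitted effect of over 50% in size.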 The note with it: LYMP2-018 lymphoblastoid cells, viability (qHTS); series mostly up to 92.2 µM. A digest of the protocol:
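Acute cytotoxicity is scored as a concentration-dependent drop in intracellular ATP after 24 hr exposure of the lymphoblastoid line in complete culture medium, measured by luciferase luminescence. Potency is expressed as AC50 from Hill modelling.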

Test [7] is described as follows: Cell Viability - LYMP2-020 (AID 986).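 Further: cells exposed to compound for 24 h at 37 °C; plate controls were DMSO only for no effect and tetraoctylammonium bromide at 92 µM for full effect; nearly all actives have a fitted effect of over 55% in size.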 The note with it: series mostly up to 92.2 µM. A digest of the protocol: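 Acute cytotoxicity in a human lymphoblastoid line is scored as a concentration-dependent fall in cellular ATP after 24 hr at 37 C in complete medium. The positive control is tetraoctylammonium bromide, and potency is given as Hill-fit AC50.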
The nature of test [8]: Cell Viability - LYMP2-022 (AID 987). The settings on record: LYMP2-022 lymphoblastoid cell viability; series mostly up to 92.2 µM. In outline: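 Acute toxicity in a human lymphoblastoid line is scored as decreased intracellular ATP after 24 hr compound treatment at 37 C. ATP is measured by CellTiter-Glo luminescence; curves are fitted with the Hill equation to give AC50.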

A short description of test [9]: Cell Viability - LYMP2-024 (AID 988).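 Further: plate controls were DMSO only for no effect and 92 µM tetraoctylammonium bromide for full effect; nearly all actives have a fitted effect of over 60% in size.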 The settings on record: LYMP2-024 lymphoblastoid cell viability; series mostly up to 92.2 µM. A digest of the protocol:
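Acute toxicity is measured as concentration-dependent loss of intracellular ATP in a human lymphoblastoid line treated 24 hours at 37 C. Luciferase luminescence quantifies ATP; AC50 values come from standard Hill-equation modelling.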

Test [10] can be described thus: Cell Viability - LYMP2-026 (AID 989).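 Further: cells exposed to compound for 24 h at 37 °C; on the % scale 0 is the no-effect control and ±100 the full control effect; nearly all actives have a fitted effect of over 50% in size.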 The note with it: LYMP2-026 lymphoblastoid cell viability, qHTS; series mostly up to 92.2 µM. A digest of the protocol: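 Concentration-dependent loss of intracellular ATP in human lymphoblastoid cells after 24 hr at 37 C, quantified by luciferase luminescence. AC50 derived from standard Hill equation.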
Test [11] in a line: Cell Viability - LYMP1-002 - Assay at 24 hr (AID 993). Further: on the % scale 0 is the no-effect control and ±100 the full control effect. The settings on record: LYMP1-002 lymphoblastoid cells viability; series mostly up to 92.2 µM. A digest of the protocol: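 qHTS, LYMP1-002 lymphoblastoid, 24 h cpd, 37 C, CellTiter-Glo ATP luminescence; AC50 via Hill eq.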
Test [12] is described as follows: Cell Viability - LYMP1-002 - Assay at 40 hr (AID 994).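 Further: 0% = DMSO only and full inhibition = 92 µM tetraoctylammonium bromide; nearly all actives have a fitted effect of over 60% in size.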 The settings on record: LYMP1-002 lymphoblastoid cell viability; series mostly up to 92.2 µM. In outline: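 Viability in the human lymphoblastoid line was measured as intracellular ATP via CellTiter-Glo after 40 hr compound exposure. Tetraoctylammonium bromide served as positive control.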
Where [13] appears, read: measured here: cell count channel max response.
Setting [14] is: measured here: lipid channel max response.

Where “and” joins values, the source holds several entries; their conditions need not be identical. Equal values may be shown once. Results filed as inconclusive are left out. Calls of active or inactive are those of the source. Unless noted, the call rests on the fitted dose curve; in most records, active means well fitted cell-killing curve with a large enough effect; inconclusive means small, poorly fitted or top-dose-only effect; inactive means flat fitted curve, though single readings scatter.

For the compound `NC(N)=NCCN1CCCCCCC1`, the activity change, negative = inhibition was -2.42% (inactive) in test [1] (at 25.7 µM (top of the series)) and 6.2% (inactive) in test [1] (at 57.5 µM (top of the series)). For the same compound, the max response in test [1] (setting [13]) was 3.46% and 15.5%; in test [1] (setting [14]), 0.449% and 29.6%.
As for `CCS(=O)(=O)CCn1c([N+](=O)[O-])cnc1C`, the activity change, negative = inhibition was -0.644% (inactive) in test [1] (at 25.7 µM (top of the series)) and 8.24% (inactive) in test [1] (at 57.5 µM (top of the series)). Besides, the max response is -6.2% and 14.4% in test [1] (setting [13]); -8.29% and 29% in [1] (setting [14]).
`Cn1c([N+](=O)[O-])cnc1COC(N)=O`: the activity change, negative = inhibition in test [1] (at 25.7 µM (top of the series)) was 1.17% (inactive); in test [1] (at 57.5 µM (top of the series)) it was 7.17% (inactive). The max response was -1.45% and 4.32% in test [1] (setting [13]); -3% and 14.5% in test [1] (setting [14]).
In the case of `CCCCC1(COC(=O)CCC(=O)O)C(=O)N(c2ccccc2)N(c2ccccc2)C1=O`, the activity change, negative = inhibition is -3.4% (inactive) in test [1] (at 25.7 µM (top of the series)) and 5.77% (inactive) in [1] (at 57.5 µM (top of the series)). The max response is -9.42% and 23.5% in test [1] (setting [13]); -12.6% and 36.6% in test [1] (setting [14]).
As for `C[C@@H](N)C(=O)O`, the activity change, negative = inhibition in [1] (at 57.5 µM (top of the series)) was -5.25% (inactive). The max response in [1] (setting [13]) was -10.1%; in test [1] (setting [14]), -15.3%.
For `CNCc1ccccc1`, in that order: 4.39% (inactive), 16% and 24.6%.
Take `CCc1cccc(CC)c1NC(=O)CN(CC(=O)O)CC(=O)O`: the activity change, negative = inhibition in test [1] (at 25.7 µM (top of the series)) is 1.96% (inactive). Besides, the max response in test [1] (setting [13]) is -4.83%; in test [1] (setting [14]), -3.06%.
For the compound `O=C(O)c1ccccc1C(=O)Nc1ccc(S(=O)(=O)Nc2nccs2)cc1`, the activity change, negative = inhibition is -0.565% (inactive) in [1] (at 25.7 µM (top of the series)) and 12.9% (inactive) in [1] (at 57.5 µM (top of the series)). The max response is -5.87% and 21% in test [1] (setting [13]); -9.76% and 42% in test [1] (setting [14]).
As for `CCN(CC)CCOC(=O)C(c1ccccc1)c1ccccc1`, the activity change, negative = inhibition in [1] (at 25.7 µM (top of the series)) was -0.714% (inactive); in test [1] (at 57.5 µM (top of the series)), -3.74% (inactive). For the same compound, the max response in [1] (setting [13]) was -10.9% and -9.85%; in test [1] (setting [14]), -13.6% and -9.37%.
Regarding `CC(C)(C)C(=O)OCOC(=O)[C@@H]1N2C(=O)[C@@H](NC(=O)[C@H](N)c3ccccc3)[C@H]2SC1(C)C`, the activity change, negative = inhibition in test [1] (at 25.7 µM (top of the series)) is 2.04% (inactive). Also, the max response in test [1] (setting [13]) is -13%; in test [1] (setting [14]), -12.6%.
Regarding `CCN(CC)CCc1nc(-c2ccccc2)no1`, in test [1] (at 25.7 µM (top of the series)), the activity change, negative = inhibition is -4.73% (inactive). Also, the results for the max response in test [1] (setting [13]) and in test [1] (setting [14]) were -16% and -19.5%, respectively.
Turning to `Cc1c(NC(C)C)c(=O)n(-c2ccccc2)n1C`, the activity change, negative = inhibition is 1.53% (inactive) in [1] (at 25.7 µM (top of the series)) and 9.46% (inactive) in [1] (at 57.5 µM (top of the series)). In addition, the max response in test [1] (setting [13]) is 12.2% and 13.2%; in test [1] (setting [14]) it was 14.1% and 25.6%.
Take `C=CCSCC1Nc2cc(Cl)c(S(N)(=O)=O)cc2S(=O)(=O)N1` (configuration not stated): the activity change, negative = inhibition in test [1] (at 57.5 µM (top of the series)) is 8.24% (inactive). In addition, the max response worked out at 6.41% in test [1] (setting [13]) and 6.24% in [1] (setting [14]).
Taken in the same sequence, the figures for `NS(=O)(=O)c1cc(C2(O)NC(=O)c3ccccc32)ccc1Cl` (configuration not stated) were 3.99% (inactive), 20% and 27%.
For `C[n+]1ccccc1/C=N/O`, in that order: 6.44% (inactive), 15.5% and 23.8%.
On to `CC(=O)Nc1ccc(C(=O)O)cc1`, for which the outcome in test [2], in test [3], in [4], in [5], in [6] and in test [7] was inactive. In addition, the result in test [8], in [9], in [10], in [11] and in [12] was inactive.
For `O=C(c1ccccc1)C(O)c1ccccc1` (configuration not stated), the result in test [2], in test [3], in [4], in [5], in [6] and in test [7] was inactive. Also, the result in test [8], in test [9], in [10], in [11] and in test [12] was inactive.
For `CCCCCC(N)=O`, the compound was called inactive in [2], in test [3], in test [4], in [5], in [6] and in test [7]. Also, the call in test [8], in test [9], in test [10], in test [11] and in test [12] was inactive.
`C=CCNC(N)=S`: the result in test [2], in test [3], in test [4], in test [5], in [6] and in [7] was inactive. The compound was classed as inactive in [8], in [9], in [10], in test [11] and in test [12].
With `CC(=O)OCC(COC(C)=O)OC(C)=O`, the call in [2], in test [3], in [4], in [5], in test [6] and in [7] was inactive. Also, the result in [8], in test [9], in [10], in [11] and in test [12] was inactive.
Consider `CC(=O)NS(=O)(=O)c1ccc(N)cc1`, for which the compound was called inactive in test [2], in [3], in test [4], in test [5], in test [6] and in [7]. For the same compound, the compound was called inactive in test [8], in test [9], in test [10], in test [11] and in test [12]. Besides, the activity change, negative = inhibition in test [1] (at 25.7 µM (top of the series)) is -1.25% (inactive); in test [1] (at 57.5 µM (top of the series)), 7% (inactive). In addition, the max response in test [1] (setting [13]) is 0.487% and 9.27%; in test [1] (setting [14]), -1.3% and 19.7%.
